The list is a sample of the results.
aSyn 5UTR act: Activators working through SNCA 5'UTR binding (MLPCN) | 7.1% of 300,000 active | AID 1814 | alpha-synuclein 5'UTR reporter, activators screen | activity score, % (tested at 7.5 µM), hits read low; in the data active = activity score below about -60%
A number is an active result.

For Cc1cccc(/C=C/C(=O)c2ccc(NC3=NCCCS3)cc2)c1 the results were aSyn 5UTR act -219.5.
Screening Cc1csc(NC(=O)CSc2nnnn2C)n1 returned aSyn 5UTR act -68.
For O=C(NCCc1cccs1)C1CC(c2ccc([N+](=O)[O-])cc2)=NO1 (stereo not given) the results were aSyn 5UTR act -157.
COc1ccc(-c2ccc(CO)o2)cc1N was read as aSyn 5UTR act -81.9.
For Cc1ccccc1OCC(=O)Nc1ccc(N2CCN(C)CC2)c(Cl)c1 the results were aSyn 5UTR act -140.
O=C(Cc1ccccc1)Nc1ccc2c(c1)CCC2 was read as aSyn 5UTR act -105.
`CCC(=O)NC(c1ccc(C)cc1)c1cc([N+](=O)[O-])c2cccnc2c1O` (stereo not given) gave aSyn 5UTR act inactive.
`O=C(Nc1ccc(Cl)cc1)c1ccc(OC2CSC2)cc1` gave aSyn 5UTR act -90.1.
`COc1ccc(N2C(N)=NC(N)=NC2(C)C)cc1` gave aSyn 5UTR act inactive.
Screening COc1ccc(/C(C)=N/Nc2ccc(C(=O)O)cc2)c(OC)c1 returned aSyn 5UTR act -140.
Screening O=C(O)c1ccc(-c2noc(-c3cccc(C(F)(F)F)c3)n2)cc1 returned aSyn 5UTR act -82.6.
For Nc1cccc(/C=C/c2ccncc2)c1 the results were aSyn 5UTR act -68.
O=C(Cc1ccccc1)NNc1ccc2ccccc2c1 was read as aSyn 5UTR act -101.
Screening COc1ccc(C(=O)Nc2scc(-c3ccc(Cl)cc3Cl)c2C(N)=O)cc1 returned aSyn 5UTR act -236.8.
Cn1c(=NC(=O)CS(=O)(=O)c2ccccc2)sc2ccccc21 was read as aSyn 5UTR act -76.
`O=C(CCc1ccccc1)NC(c1cccs1)c1cc(Cl)c2cccnc2c1O` (stereo not given) gave aSyn 5UTR act inactive.
For Cc1noc(/C=C/Nc2ccc(F)cc2F)c1[N+](=O)[O-] the results were aSyn 5UTR act -175.
Screening NC(=O)[C@@H]1CCCN1C(=O)c1ccc2oc(CCc3ccccc3)nc2c1 returned aSyn 5UTR act -63.
For CS(=O)(=O)N1CCN(c2ccc(NC(=O)c3ccccc3)cc2)CC1 the results were aSyn 5UTR act -123.
For C/C(=N\Nc1nc(-c2ccc(C)cc2C)cs1)c1cc2ccccc2oc1=O the results were aSyn 5UTR act -72.
`Cc1cc(NCCN2CCOCC2)c2ccc3ccccc3c2n1` gave aSyn 5UTR act -131.8.
`COc1ccc2cc(C(=O)c3ccccc3)c(=O)oc2c1` gave aSyn 5UTR act -151.
For COc1cc2nc(Nc3ccc(C)c(Cl)c3)nc(N)c2cc1OC the results were aSyn 5UTR act inactive.
For COc1ccc(CNC(=O)NC2CCCCC2)cc1 the results were aSyn 5UTR act -79.6.
Screening COc1ccc(Nc2oc(-c3ccccc3F)nc2C#N)cc1 returned aSyn 5UTR act -103.
For COc1ccc(NC(=S)Nc2ccccn2)c(OC)c1 the results were aSyn 5UTR act -152.7.
Screening Cc1cnc(NC(=O)/C=C/c2ccc(Br)o2)s1 returned aSyn 5UTR act -106.
`COc1ccc2nc(NC(=O)c3ccc(NS(=O)(=O)c4cccs4)cc3)sc2c1` gave aSyn 5UTR act -66.9.
Screening COc1cc2nc(Nc3ccc(F)cc3)nc(N)c2cc1OC returned aSyn 5UTR act -131.
For O=C(CCCc1ccccc1)N1CCc2ccccc21 the results were aSyn 5UTR act -117.
For CN(/N=C/C=C/c1ccccc1)c1cc(=O)n(C)c(=O)[nH]1 the results were aSyn 5UTR act -65.
`CCOc1ccc(N2Nc3n[nH]c(N)c3N2)cc1` gave aSyn 5UTR act -64.7.
Screening CC1(C)Cc2c(sc(NC(=O)COc3ccc(Cl)cc3Cl)c2C(N)=O)C(C)(C)N1 returned aSyn 5UTR act inactive.
Screening CCOC(=O)C1CCN(S(=O)(=O)c2c(Cl)ccc3nonc23)CC1 returned aSyn 5UTR act -309.
`C/C(=N\Nc1cccc2cccnc12)c1ccccc1O` gave aSyn 5UTR act -204.
`CCCCN=Cc1sc2ccc(OCC)cc2c1O` gave aSyn 5UTR act -73.
Screening CCCc1ccc(OCc2ccc(C(=O)N3CCSCC3)o2)cc1 returned aSyn 5UTR act -147.7.
CC(C)NC(=O)c1cc(-c2cccs2)on1 was read as aSyn 5UTR act -127.
Screening CSc1nsc(SCC(=O)Nc2nc3ccc(C)cc3s2)n1 returned aSyn 5UTR act -84.
For COC(=O)c1sc2nc3c(cc2c1N)CCCC3 the results were aSyn 5UTR act -143.
Cc1ccc(C(=O)Nc2cccc(C(F)(F)F)c2)cc1NC(=O)c1cnnc2ccccc12 was read as aSyn 5UTR act inactive.
`CC(C)(C)c1ccc(NC(=O)Nc2ccc(F)cc2)cc1` gave aSyn 5UTR act -245.
For COc1ccc2c(c1)NC(=O)CC(c1ccccc1)=N2 the results were aSyn 5UTR act -71.6.
For Cc1cc(C(=O)CSc2nc3ccccc3o2)c(C)n1CC1CCCO1 (stereo not given) the results were aSyn 5UTR act -138.
Screening COc1ccc2nc3ccccc3nc2c1N returned aSyn 5UTR act -67.4.
Screening CC(C)(C)n1ncc2c(=O)n(CC(=O)c3ccccc3)cnc21 returned aSyn 5UTR act -107.
`C#CCSc1nnc(-c2sc(-c3ccccc3)nc2C)n1C` gave aSyn 5UTR act -67.
For CS(=O)(=O)c1ccc2nc(NC(=O)c3cccc([N+](=O)[O-])c3)sc2c1 the results were aSyn 5UTR act -136.0.
Screening C=CCNC(=O)N1CCCC(C(=O)c2cccc(OC(C)C)c2)C1 (stereo not given) returned aSyn 5UTR act -88.9.
Screening CN1C(=O)C2C=CC1C1C(=O)N(c3ccccc3)C(=O)C21 (stereo not given) returned aSyn 5UTR act -302.
For O=C(NCc1ccco1)c1cccc(-c2nnc(-c3ccccc3)o2)c1 the results were aSyn 5UTR act -71.0.
Screening Cc1c(C(=O)N(CCO)Cc2ccccc2)oc2c(F)cccc12 returned aSyn 5UTR act -112.3.
CCCC(=O)Nc1sc(C(=O)Nc2cccc(N)c2)c(C)c1C(=O)OC was read as aSyn 5UTR act -84.
Cn1c(NCc2ccccc2Cl)nc2ccccc21 was read as aSyn 5UTR act -164.
For CC(=O)Nc1nc(-c2ccc3c(c2)CCN3C(=O)C2CC2)c(C)s1 the results were aSyn 5UTR act -255.
For COC(=O)Cc1c(C)c2ccc(OC(C)C)cc2oc1=O the results were aSyn 5UTR act -156.
`Cc1cc(NC(=O)CCl)n(-c2nc3ccccc3s2)n1` gave aSyn 5UTR act -77.0.
`O=C(NCCOc1ccccc1)c1ccccc1Cl` gave aSyn 5UTR act -75.
For O=C(NC1CCCCC1)c1ccc([N+](=O)[O-])o1 the results were aSyn 5UTR act -79.4.
`Cn1c(=O)c2c(nc(NCc3ccco3)n2C/C=C/c2ccccc2)n(C)c1=O` gave aSyn 5UTR act inactive.
Screening COc1ccc(/C=C2/SC(=O)NC2=O)cc1 returned aSyn 5UTR act -117.5.
O=C(NCCCCCCOC1=NS(=O)(=O)c2ccccc21)C(=O)Nc1ccccc1 was read as aSyn 5UTR act -93.
Nc1c(C(=O)Nc2cccc(F)c2)nnn1-c1cccc(C(F)(F)F)c1 was read as aSyn 5UTR act -154.9.
Screening Cc1cccc(C(=O)Nc2ccc(N3CCN(S(C)(=O)=O)CC3)cc2)c1 returned aSyn 5UTR act -84.
`O=C(CCC1CCCC1)Nc1ccc(C(=O)NCc2cccnc2)cc1` gave aSyn 5UTR act inactive.
`COc1ccccc1C(=O)NNC(=O)c1ccc(Cl)cc1` gave aSyn 5UTR act -70.
For COC(=O)c1c(NC(=O)c2cccnc2)sc(C(=O)N(C)C)c1C the results were aSyn 5UTR act -84.
For Cc1ccc(-n2nc3c([n+]2[O-])CCc2c-3no[n+]2[O-])cc1 the results were aSyn 5UTR act -141.
c1ccc(-c2cn3nc4c(nc3n2)CCCC4)cc1 was read as aSyn 5UTR act inactive.
For CC(=O)Nc1ccccc1OCC(=O)c1ccc2c(c1)OCO2 the results were aSyn 5UTR act -99.
`CCCC(=O)N1CCCC(C(=O)c2cccc(OC(C)C)c2)C1` (stereo not given) gave aSyn 5UTR act -80.1.

Assay outcomes from PubChem.
